High-throughput results from PubChem.
HT1080NT lethal: qHTS for induction of synthetic lethality in tumor cells producing 2HG: qHTS for the HT-1080-NT fibrosarcoma cell line. 360,000 tested, 1.6% active. Potency, µM (top dose mostly 46.1 µM), hits mostly cytotoxic. HT-1080-NT fibrosarcoma viability, CellTiter-Glo ATP luminescence, 48 h;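 further: NT is the 2HG producing partner of a matched IDH1 knockdown line; nearly all actives have a fitted effect of over 55% in size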
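750 cells/well, RPMI + 5% FBS; 2 h settle, compound pin-transfer, 48 h at 37 degrees C. CellTiter-Glo 10 min RT, luminescence. Normalized to DMSO and media-only wells.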
DT40 TDP1 no CPT: qHTS for Inhibitors of human tyrosyl-DNA phosphodiesterase 1 (TDP1): qHTS in cells in absence of CPT; DT40 Tdp1-/- hTDP1 cells, no CPT, ATP luminescence, 48 h; Potency, µM (titrated, usually from 46.2 µM), most hits filed as inhibitors; 420,000 tested, 15% active; AID 686978, 2013; further: nearly all actives have a fitted effect of over 55% in size
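Readout: luminescence from CellTiter-Glo after 30 min in the dark at RT. Cells: DT40 Tdp1-/- with stable hTDP1, 400/well. Exposure: compounds alone, ≥48 hr, 37 °C.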
uPA surface inh: qHTS for Inhibitors of Cell Surface uPA Generation | 330,000 tested, 0.31% active | Potency, µM (titrated, usually from 38.3 µM), hits mostly inhibitors | cell surface uPA generation assay, qHTS | AID 540303, 2011; active means well fitted inhibition curve with a large enough effect; inconclusive means small, poorly fitted or top-dose-only effect; inactive means no such curve, though single readings can be large or run the other way; tested in mouse RAW 264.7 cells; further: nearly all actives have a fitted effect of over 55% in size
DT40 TDP1 CPT: qHTS for Inhibitors of human tyrosyl-DNA phosphodiesterase 1 (TDP1): qHTS in cells in presence of CPT | chicken DT40 Tdp1-/-;hTDP1 cells + 20 nM CPT, ATP luminescence, 48 h | Potency, µM (series often up to 46.2 µM), usual class: inhibitors | 420,000 tested, 12% active; further: nearly all actives have a fitted effect of over 55% in size
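Cell growth measured by CellTiter-Glo luminescence after a minimum 48 h, 37 C compound exposure with 20 nM CPT in Tdp1-knockout DT40 cells stably expressing hTDP1, seeded 400/well; qHTS titration format.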
IL1B secr inh: qHTS for Inhibitors of Inflammasome Signaling: IL-1-beta AlphaLISA Primary Screen. 360,000 tested, 4.7% active. AID 743279, 2014. THP-1 LPS/ATP IL-1B secretion, AlphaLISA, 16 h; active compounds read low. activity change, % at 57.5 µM; in the data active means activity change below about -50%; inconclusive means mostly about -30% to -49%
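Secreted IL-1B measured by AlphaLISA bead assay after 16 h compound exposure of THP-1 cells; compounds (final up to 57.5 uM) added 1 h before LPS (250 ng/mL) and ATP (1.25 mM) stimulation; lower signal means less secretion.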
HT1080 IDH1KD tx: qHTS for induction of synthetic lethality in tumor cells producing 2HG: qHTS for the HT-1080-IDH1KD cell line. HT-1080 IDH1 knockdown viability, ATP luminescence, 48 h. Potency, µM (top dose mostly 46.1 µM), usual class: cytotoxic. 360,000 tested, 2% active. AID 686971, 2013
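In this qHTS, HT-1080 cells depleted of IDH1 are exposed for 48 h at 37 °C to compound titrations. Toxicity is scored from CellTiter-Glo luminescence, with DMSO as full viability and medium alone as none.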
A number is an active result; n = inactive; u = inconclusive; x = no result shown; [ ] = dose if it differs, or a comment. A selection: hits, their analogues and other compounds. The true share with any hit is near 19%. Unless noted, the call rests on the fitted dose curve; in most records, active means well fitted curve in the direction sought with a large enough effect; inconclusive means small, poorly fitted or top-dose-only effect, or another doubt; inactive means no such curve, though single readings can be large; an effect the other way counts as inactive or inconclusive.

SMILES	HT1080NT lethal	DT40 TDP1 no CPT	uPA surface inh	DT40 TDP1 CPT	IL1B secr inh	HT1080 IDH1KD tx
CC(=O)c1ccc(N2CCN(C(=O)c3cn(Cc4ccccc4)nc3-c3cccnc3)CC2)c(F)c1	n	23µM	n	u	n	u
CCCCN(C(=O)c1cc(-c2ccc(F)cc2)nc2ccccc12)c1c(N)n(CCCC)c(=O)[nH]c1=O	n	u	n	u	-70	n
O=C(N/N=C/c1ccccc1C(F)(F)F)c1ccc(O)cc1	n	n	n	n	n	n
CNC(=S)N/N=C/c1ccc(OCC(=O)Nc2c(C)cc(C)cc2C)c(OC)c1	n	u	n	21µM	n	n
COc1ccc(CN2CCOc3ccc(CN4CCN(CCO)CC4)cc3C2)c2ccccc12	x	u	x	n[9.04 µM]	x	x
Cc1cc(NS(=O)(=O)c2ccc(NC(=O)CSc3nc4ncccc4[nH]3)cc2)nc(C)n1	n	n	n	n	n	n
CCOC(=O)c1cc2c(=O)n3ccccc3nc2n(Cc2ccco2)c1=NC(=O)c1cccc(Br)c1	x	u	x	16µM	x	x
CN1C[C@@H]2C(c3ccc(C(F)(F)F)cc3)C3(c4ccccc4)CC2(C3)[C@H]1c1ccccc1 (stereo partly drawn)	n	16µM	n	u	n	n
COc1cc(Cl)c(C)cc1NC(=O)c1cn(C2CCCC2)c(=O)c2c1c1ccccc1n2C	x	u	x	0.65µM	x	x
O=C(Cc1ccc(Cl)cc1)NC1CCCCCC1	n	n	n	n	n	n
Cc1ccc(S(=O)(=O)n2ccc3c2CCCC3=O)cc1	n	20.6µM	n	u	n	n
Cc1cccc(Nc2ncnc3c2cnn3C)c1C	x	u	x	n	x	x
CCCc1nc2ccc(C)cn2c1Cc1ccc(C)cc1	u	18µM	x	21µM	n	u
Cc1[nH]c2ccccc2c1SCCNC(=O)c1ccc(S(=O)(=O)N2CCCC2)cc1	n	u	n	n	n	n
Cn1c(Cl)nc2c1c(=O)n(Cc1cccc(Br)c1)c(=O)n2C	n	u	x	u	n	n
O=C(N/N=C/c1ccc(F)cc1)c1ccccc1	n	n	u	n	n	n
Cc1cccc(-c2noc(-c3ccc(NCc4ccccc4)c([N+](=O)[O-])c3)n2)c1	x	n	x	n	x	x
CN(CCCOc1ccccc1Br)Cc1ccccc1	n	u	n	n	n	n
Cc1ccc(NC(=O)CSC(C)C(=O)OCc2cc(=O)oc3cc(O)ccc23)cc1 (stereo not drawn)	n	n	x	n	n	n
CCC(c1nnnn1CCOC)N1CCN(c2cccc(C(F)(F)F)c2)CC1 (stereo not drawn)	n	u	n	u	n	n[9.24 µM]
C1=C(c2ccccc2)CCN(c2nc3ccccc3n3cnnc23)C1	n	16µM	n	u	n	n
Cc1cc(Cl)c(OCCCn2ccnc2)c(Br)c1	n	u	n	u	-72	n
Cn1c(SCC(=O)N2CCc3ccccc32)nnc1-c1ccc(S(=O)(=O)N2CCCC2)cc1	n	u	n	n	n	n
Cc1ccc(-n2nc(C)c3c(-c4cccs4)c(C#N)c(N)nc32)cc1	n	23µM	n	u	n	n
O=S(=O)(c1ccc(Br)cc1F)N1CCC(O)CC1	n	n	n	n	n	n
SMILES	HT1080NT lethal	DT40 TDP1 no CPT	uPA surface inh	DT40 TDP1 CPT	IL1B secr inh	HT1080 IDH1KD tx
CCN(C(=O)Cc1ccc(Br)cc1)C1CCCCC1	n	u	n	20.6µM	n	n
COc1ccc2c(c1)C(=O)N1[C@H]3c4cc(C)ccc4OC[C@@H]3[C@H](c3ccccc3)[C@]1(C)C(=O)N2	u	10.3µM	u	7.31µM	-65.9	u
Cc1ccc(CNC(=O)C(C)n2ccc3cc(S(=O)(=O)N4CCCC4)ccc32)cc1 (stereo not drawn)	x	0.46µM	x	u	x	x
CCCCCCc1cc2cc(-c3nnc(-c4cccc(Cl)c4)o3)c(=O)oc2cc1O	x	n	x	n	x	x
Nc1ccc(C(=O)N/N=C\c2ccc(OC(=O)c3ccccc3Cl)cc2)cc1	n	n	n	n	n	n
CCC(C)Sc1ccc([C@H]2N[C@@](C)(C(=O)OC)[C@H]3C(=O)N(CC)C(=O)[C@@H]23)cc1 (stereo partly drawn)	n	18µM	n	16µM	n	n
CCOC(=O)N1CCN(C(=O)C[C@@H]2C[C@@]3(C(=O)OC)CC(C)(C)CC=C3N(Cc3ccccc3)C2=O)CC1	n	u	x	u	n	n
COc1ccc(C)cc1NC(=O)C1CCCN1C(=O)OCc1ccccc1 (stereo not drawn)	n	u	n	n	n	n
Cc1cc(C(=O)C(=O)N(C)C)c(C)n1-c1ccc(Cl)cc1	n	18µM	n	u	n	n
CC[C@]1(C(=O)OC)[C@H]2C(=O)N(C)C(=O)[C@H]2[C@H]2CN(C)C(=NC3CCCCC3)N21	n	n	n	n	n	n
Cc1cc(C)cc(NC(=O)c2cc(S(=O)(=O)NCc3ccco3)ccc2F)c1	u	11.2µM	x	u	u	u
O=C(Nc1ccccc1)[C@@H]1CC=C[C@@H]2CCN(C3CC3)C(=O)[C@@H]21	x	n	x	n	x	x
COCC1CCCCN1C(=O)C1CCN(c2nc(-c3ccccc3)nc3c2CCC3)CC1 (stereo not drawn)	n	15µM	n	18µM	n	n
COc1ccccc1C(=O)Nc1cccc(N2CCC(NCc3cnn(-c4ccccc4)n3)CC2)c1	x	u	x	n[9.04 µM]	x	x
Cc1ccc(-c2noc(CN(C3CCCCC3)S(=O)(=O)c3ccc(Cl)cc3)n2)cc1	x	u	x	26µM	x	x
CCOC(=O)Cc1ccc(NC(=O)N2CC(C)Oc3ccc(Cl)cc32)cc1 (stereo not drawn)	x	u	x	16µM	x	x
CCN(CCc1ccccc1)c1ccc2c(c1)C1CC2CCN1Cc1ccccc1 (stereo not drawn)	n	5.8µM	x	6.5µM	n	n
COc1ccccc1/C=N/Nc1nncc2ccccc12	n	u	n	n	n	n
CCOC(=O)N(C)[C@H]1C[C@H]2c3[nH]c4ccccc4c3CCN2C[C@H]1[C@H](C)O	n	u	x	u	n	n
CCCOc1ccc(C2C(=O)N(C3CCC(C)CC3)CC(=O)N2CCC2=CCCCC2)cc1OC (stereo not drawn)	x	n	x	u	x	x
COC(=O)c1cccc(NC(=O)c2cc3sccc3n2C)c1	n	21µM	n	u	n	n
Cc1ccc(NC(=O)CSc2ccc(-c3ccccn3)nn2)c(C)c1	n	u	n	u	n	n
O=C1Nc2ccccc2-c2nnnn2C1N1CCCCC1 (stereo not drawn)	n	n	x	n	n	n
